For this experiment, the target named is Genome polyprotein (dengue virus type 2) (UniProt P29990).
Where [1] appears, read: Thailand/16681/1984, Concentration 25.0 uM, Number of replicates 1.0.

Screen size: about 2,000 compounds; about 110 (5.5%) showed an effect of 50% or more. For the sample, strong results were picked, then their nearest neighbours and some compounds at random.

Our source for the inhibition values is ChEMBL document CHEMBL5606460, “ASAP - DENV-2 NS2B-NS3 protease fluorescence single point” (2024).

The term inhibition denotes the change of the read-out against control, counted positive when it falls.

`O=Cc1ccc(N2CCC(C(=O)N3CCN(Cc4ccc(Cl)nc4)CC3)CC2)cc1`: the inhibition under setting [1] worked out at 10.1%.
For `C[C@H](NC(=O)C1CCN(c2ccc(C=O)cc2)CC1)c1cccc(C(F)(F)F)c1`, the inhibition under setting [1] turned out to be 11%.
The same measure, in the same setting: with `O=Cc1ccc(N2CCC(C(=O)N[C@H]3C[C@@H]3c3ccc(F)c(F)c3)CC2)cc1` the figure was 12.2%.
`O=Cc1ccc(N2CCC(C(=O)NCc3ccccc3OC(F)(F)F)CC2)cc1`: under setting [1], the inhibition was 12.7%.
As to `O=Cc1ccc(N2CCC(C(=O)Nc3ccc(Oc4ccc(Cl)cc4)cc3)CC2)cc1`, under setting [1], the inhibition was found to be 3.01%.
Take `O=C(c1cc2ccccc2[nH]1)N1CCC[C@H](c2c[nH]c3ncccc23)C1`: the inhibition is, setting by setting: (Thailand/16681/1984, Concentration 49.5 uM, Number of replicates 2.0, Standard deviation 0.6846779142829902 %) 3.74%; (Thailand/16681/1984, Concentration 99.01 uM, Number of replicates 2.0, Standard deviation 0.6286192340156203 %) 6.35%; (Thailand/16681/1984, Concentration 198.0 uM, Number of replicates 2.0, Standard deviation 0.39513209958624096 %) 4.86%.
For the compound `O=Cc1ccc(N2CCC(C(=O)N3CCO[C@@H](c4ccccc4)C3)CC2)cc1`, the inhibition under setting [1] amounted to 8.68%.
Turning to `Cc1cc(CO)c2cccc(Cc3cccc(C(=O)NCCN4CCOCC4)c3)c2n1`, the inhibition by setting is: (Thailand/16681/1984, Concentration 49.95 uM, Number of replicates 2.0, Standard deviation 1.1800261159088588 %) -8.12%; (Thailand/16681/1984, Concentration 99.9 uM, Number of replicates 2.0, Standard deviation 0.7869239771342965 %) -3.46%.
For `O=C(NCC1(c2ccncc2F)CCC1)[C@@]1(c2ccc(F)cc2)CCCNC1`, the inhibition by setting is: (Thailand/16681/1984, Concentration 49.5 uM, Number of replicates 2.0, Standard deviation 0.9074685157350926 %) -2.89%; (Thailand/16681/1984, Concentration 99.01 uM, Number of replicates 2.0, Standard deviation 1.7740222143666056 %) -1.32%; (Thailand/16681/1984, Concentration 198.0 uM, Number of replicates 2.0, Standard deviation 1.670161679604597 %) -0.296%.
Regarding `Cc1cc(CO)c2cccc(Cc3cccc(C(=O)N[C@@H](CCC(N)=O)C(=O)O)c3)c2n1`, the inhibition reads like this: (Thailand/16681/1984, Concentration 49.95 uM, Number of replicates 2.0, Standard deviation 0.9076569964416333 %) 26.5%; (Thailand/16681/1984, Concentration 99.9 uM, Number of replicates 2.0, Standard deviation 0.5346782919570826 %) 79%.
`Cc1cc(CO)c2cccc(CC(=O)N[C@@H](C)C(N)=O)c2n1`: the inhibition was -6.74% (Thailand/16681/1984, Concentration 49.95 uM, Number of replicates 2.0, Standard deviation 0.6764350022386235 %) and -4.59% (Thailand/16681/1984, Concentration 99.9 uM, Number of replicates 2.0, Standard deviation 0.17585957987303982 %).
For `Cc1cc(CO)c2cccc(CC(=O)N[C@@H](CCC(N)=O)C(=O)O)c2n1`, the inhibition worked out at 95.6% (Thailand/16681/1984, Concentration 49.95 uM, Number of replicates 2.0, Standard deviation 0.1031646955614498 %) and 98.7% (Thailand/16681/1984, Concentration 99.9 uM, Number of replicates 2.0, Standard deviation 0.012461980167701147 %).
As to `Cc1cc(CO)c2cccc(Cc3cccc(C(=O)N[C@@H](CCN)C(=O)O)c3)c2n1`, the inhibition was -9.07% (Thailand/16681/1984, Concentration 49.95 uM, Number of replicates 2.0, Standard deviation 0.6194784255105775 %) and 0.432% (Thailand/16681/1984, Concentration 99.9 uM, Number of replicates 2.0, Standard deviation 14.524673907807347 %).
Consider `Cc1cc(CO)c2cccc(Cc3ccccc3C(=O)N[C@@H](CCC(N)=O)C(=O)O)c2n1`, for which the inhibition runs as follows: (Thailand/16681/1984, Concentration 49.95 uM, Number of replicates 2.0, Standard deviation 0.9816783263695582 %) 12.6%; (Thailand/16681/1984, Concentration 99.9 uM, Number of replicates 2.0, Standard deviation 0.9155644195718532 %) 39.4%.
As for `Cc1cc(CO)c2cccc(Cc3cccc(C(=O)N[C@@H](CCCN)C(=O)O)c3)c2n1`, the inhibition was -1.78% (Thailand/16681/1984, Concentration 49.95 uM, Number of replicates 2.0, Standard deviation 0.7049975000059713 %) and 11.7% (Thailand/16681/1984, Concentration 99.9 uM, Number of replicates 2.0, Standard deviation 0.2824297407941699 %).
For the compound `OB1CCc2c(cccc2N2CC[C@@H](O)C2)O1`, the inhibition (Thailand/16681/1984, Concentration 49.5 uM, Number of replicates 2.0, Standard deviation 2.1653827241885084 %) is -1.07%; the inhibition (Thailand/16681/1984, Concentration 99.01 uM, Number of replicates 2.0, Standard deviation 1.9510885480745654 %) is -0.363%; the inhibition (Thailand/16681/1984, Concentration 198.0 uM, Number of replicates 2.0, Standard deviation 2.0113725552722737 %) stood at 1.02%.
On to `Cc1nnccc1Cn1cc(C2CCNCC2)c(C)n1`, for which the inhibition is, setting by setting: (Thailand/16681/1984, Concentration 49.5 uM, Number of replicates 2.0, Standard deviation 1.059758229221688 %) -5.29%; (Thailand/16681/1984, Concentration 99.01 uM, Number of replicates 2.0, Standard deviation 7.779121042682183 %) 2.01%; (Thailand/16681/1984, Concentration 198.0 uM, Number of replicates 2.0, Standard deviation 1.1444678313445817 %) -3.21%.
As to `Cc1cc(CO)c2cccc(C[C@H](NC(=O)[C@@H](N)c3ccsc3)C(=O)O)c2n1`, the inhibition runs as follows: (Thailand/16681/1984, Concentration 49.95 uM, Number of replicates 2.0, Standard deviation 1.7977802295531586 %) 8.31%; (Thailand/16681/1984, Concentration 99.9 uM, Number of replicates 2.0, Standard deviation 1.1856845832025373 %) 20.1%.
For `Cc1cc(CO)c2cccc(Cc3ccccc3NC(=O)c3ccno3)c2n1`, the inhibition by setting is: (Thailand/16681/1984, Concentration 49.95 uM, Number of replicates 2.0, Standard deviation 3.752588616330447 %) 3.29%; (Thailand/16681/1984, Concentration 99.9 uM, Number of replicates 2.0, Standard deviation 1.45880155634974 %) 6.29%.
Consider `Cc1cccc(C)c1OC[C@H](C)NC(=O)C1CCN(c2ccc(C=O)cc2)CC1`, for which the inhibition under setting [1] turned out to be 6.86%.
For the compound `CN(c1ccc(Cl)cc1C(N)=O)S(=O)(=O)c1ccc(Oc2ccccc2Cl)cc1`, the inhibition reads like this: (Thailand/16681/1984, Concentration 49.5 uM, Number of replicates 2.0, Standard deviation 0.11551161483271621 %) 1.15%; (Thailand/16681/1984, Concentration 99.01 uM, Number of replicates 2.0, Standard deviation 0.4161514072882 %) 3.78%; (Thailand/16681/1984, Concentration 198.0 uM, Number of replicates 2.0, Standard deviation 1.5666270190069185 %) 5.59%.
Consider `CCCN(C)C(=O)c1cc(Cl)ccc1NS(=O)(=O)c1ccc(Oc2ccccc2Cl)cc1`, for which the inhibition (Thailand/16681/1984, Concentration 49.5 uM, Number of replicates 2.0, Standard deviation 0.9470295707961462 %) is 75.9%; the inhibition (Thailand/16681/1984, Concentration 99.01 uM, Number of replicates 2.0, Standard deviation 0.4835625940830703 %) was 88.8%; the inhibition (Thailand/16681/1984, Concentration 198.0 uM, Number of replicates 2.0, Standard deviation 0.2692812727579233 %) amounted to 93.4%.
`CN(CCS(N)(=O)=O)C(=O)c1cc(Cl)ccc1NS(=O)(=O)c1ccc(Oc2ccccc2Cl)cc1`: the inhibition amounted to 8.12% (Thailand/16681/1984, Concentration 49.5 uM, Number of replicates 2.0, Standard deviation 3.051075775612508 %); 55.8% (Thailand/16681/1984, Concentration 99.01 uM, Number of replicates 2.0, Standard deviation 2.2523140974306535 %); 97.7% (Thailand/16681/1984, Concentration 198.0 uM, Number of replicates 2.0, Standard deviation 0.05978513602530914 %).
For the compound `CNC(=O)c1cc(Cl)ccc1N(C)S(=O)(=O)c1ccc(Oc2ccccc2Cl)cc1`, the inhibition is -2.39% (Thailand/16681/1984, Concentration 49.5 uM, Number of replicates 2.0, Standard deviation 1.1912141654334696 %); -0.121% (Thailand/16681/1984, Concentration 99.01 uM, Number of replicates 2.0, Standard deviation 1.3706697565683075 %); 3.32% (Thailand/16681/1984, Concentration 198.0 uM, Number of replicates 2.0, Standard deviation 0.031456216092408736 %).
